Experiment: CREB reporter modulators without forskolin, primary screen, cell-based, PC12, CRE-LacZ reporter, unstimulated (AID 1145)
Conditions: no forskolin, luminescence, 4.5 h, higher = more signal, called active from +8 up or from −8 down

z-score, inactive:
CCCCCN1CC=CC23O[C@@H]4/C=C\CCCOC(=O)C4[C@H]2C(=O)N(CCCCCO)[C@@H]3C1=O (some centres undefined) -1.03
C[C@]1(C(=O)NCC(F)(F)F)c2ccccc2C(=O)N(Cc2cc(C(F)(F)F)cc(C(F)(F)F)c2)[C@H]1c1ccc(CO)cc1 0.324
COC(=O)C[C@H]1O[C@]2(C(=O)N(C)c3ccccc32)[C@@H](C)[C@@H]1[Si](C)(C)c1ccccc1 -0.141
COc1ccc([Si](C)(C)[C@H]2[C@H](CC(=O)N3CCC[C@H]3CO)O[C@@]3(C(=O)N(C)c4ccccc43)[C@@H]2C)cc1 1.2
COCCOC(=O)N1C(=O)[C@@]2(c3cc(C#CCC(C(=O)OC)C(=O)OC)ccc31)[C@H](C(=O)N1CCc3cc(OC)c(OC)cc3C1)[C@H]1C(=O)O[C@H](c3ccccc3)[C@H](c3ccccc3)N1[C@@H]2c1ccccc1OCCO -1.14
O=C1C2C=CC(C(O)C(c3ccccc3)c3ccccc3)N(Nc3ccccc3F)C2C(=O)N1c1ccccc1 (centres undefined) 2.73
CC1C2C(CCCO)=CC(C3C(=O)N(C(N)=O)C(=O)C23)N1Cc1cccc(OC(F)(F)F)c1 (centres undefined) -0.233
CN(C)CCCC[C@@H]1NC(=O)[C@H]2C[C@@H](C(=O)NCCCCCCNC(=O)CS)[C@@H](c3cccc(OCCO)c3)N2C1=O -0.809
CCCC1(C(=O)OC)C=C2C(=C(C(C)C)C(=O)C2C)CN1 (centres undefined) 0.786
CCCCCCc1nc(Cc2cc(OC)c(OC)c(OC)c2)c(C)c2c1[Si](C(C)C)(C(C)C)OC2 0.367
COc1c(C)cc(-c2nc(-c3ccccc3)c3c(c2C)CO[Si]3(C(C)C)C(C)C)cc1C 0.54
[N-]=[N+]=Nc1ccccc1C[C@]1(C(=O)N2CCCCC2)N=C(c2ccc(OCCCO)cc2)O[C@H]1c1ccccc1 -0.506

Experiment: CREB reporter modulators under forskolin, primary screen, cell-based, PC12, CRE-LacZ reporter, forskolin-stimulated (AID 1146);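 further: PC12 cells with 6xCRE LacZ reporter stimulated by forskolin 10 µM; beta-galactosidase reporter signal reflecting CREB driven transcription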
Conditions: luminescence, 4.5 h, higher = more signal, called active from +8 up or from −8 down

z-score, inactive:
COc1cc(Cc2cc3c(c(CCc4ccccc4)n2)[Si](C(C)C)(C(C)C)O[C@H]3c2ccccc2)cc(OC)c1OC 0.992
C[C@]12C(=O)N(CCO)[C@@H]3C(=O)N(c4ccc(Cl)cc4)CC=CC31O[C@@H]1/C=C\CCCOC(=O)C12 (some centres undefined) 0.0098
COc1cc2c(cc1O)C(C)N(Cc1sc3ccccc3c1Cl)CC2 (centres undefined) -0.487
CN1C(=O)C2C=CC(C(O)c3ccc([N+](=O)[O-])cc3)N(Nc3ccccc3)C2C1=O (centres undefined) -0.323
COC(=O)[C@@]1(Cc2ccc(F)cc2)[C@H]2c3cc(C(=O)N(C)C)n(CCF)c3C[C@H]2CN1C(=O)c1ccccc1 0.25
O=C/C=C/c1ccc(-c2ccccc2)cc1 3.74
C=C(C(=O)CC[C@@H](OC(=O)c1ccccc1-c1ccccc1C(=O)O)c1ccc(OCCO)cc1)C(C)C 2.07
COc1ccc(C#Cc2ccc3c(c2)[C@]2(C(=O)N3)[C@H](c3ccccc3OCCO)N3[C@H](c4ccccc4)[C@H](c4ccccc4)OC(=O)[C@H]3[C@@H]2C(=O)NC[C@H](O)c2ccccc2)cc1 -0.54
O=C1NC(=O)C2C1C=CC(C(O)c1ccc(F)cc1)N2Nc1ccc(Cl)cc1Cl (centres undefined) -0.207
C[C@@]1([C@@H](NS(=O)(=O)c2cccc3cccnc23)c2ccc(-c3ccccc3)cc2)C[C@H]1C1CCCCC1 -0.152
O=C1N(Cc2ccccc2)c2ccccc2C[C@@]12N=C(c1ccc(OCCCO)cc1)O[C@H]2c1ccccc1 -0.483
COc1ccc(NN2C(C(O)c3ccccc3)C=CC3C(=O)N(C4CCCCC4)C(=O)C32)cc1 (centres undefined) 1.65
C[C@]1(C(=O)NC2CC2)c2ccccc2C(=O)N(Cc2cc(F)cc(C(F)(F)F)c2)[C@H]1c1ccc(CO)cc1 0.864
O=C(CS)NCCCCCCNC(=O)[C@H]1C[C@H]2C(=O)NCC(=O)N2[C@H]1c1cccc(OCCO)c1 -0.963
COC(=O)[C@@]1(Cc2ccc(OC)cc2)[C@H]2c3cc(C(=O)N(C)C)n(Cc4c(CO)[nH]cc(C)c4=O)c3C[C@H]2CN1C(=O)c1ccccc1 2.29
COCCCNC(=O)[C@@]1(Cc2ccccc2I)c2ccccc2C(=O)N(C2CCCCC2)[C@H]1c1ccc(CO)cc1 -0.175
COC(=O)[C@@]1(Cc2ccc(OC)cc2)[C@@H]2[C@@H](CC(=O)[C@H]2CC(=O)C(=O)N(C)C)CN1C(=O)c1ccccc1 0.247
